NPC1 promoter act = qHTS Assay for NPC1 Promoter Activators. Huh7 NPC1 promoter luciferase reporter, 24 h. Potency, µM (titrated, usually from 9.22 µM), without a hit: at the top dose activation, most hits filed as activators. 320,000 compounds, 2.4% hits. AID 485313, 2010; note: % of control where 0% means no effect; nearly all actives have a fitted effect of over 60% in size
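Compounds in DMSO were transferred onto Huh7 NPC1-luciferase reporter cells pre-incubated 2 h; after 24 h at 37 °C, Amplite reagent was dispensed and luminescence recorded 10 min later.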
Rab9 prom act = qHTS Assay for Rab9 Promoter Activators. Potency, µM (top dose mostly 9.22 µM), for inactives: at the top dose activation, negative = inhibition, actives largely listed as activators. Huh7 Rab9 promoter-luciferase reporter, luminescence, 24 h. 320,000 compounds, 2.8% hits. AID 485297, 2010; note: % of control where 0% means no effect; nearly all actives have a fitted effect of over 60% in size
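Luminescence read-out: Huh7 cells stably expressing Rab9-luciferase, treated 24 h with compound at 37 °C, then lysed with luciferase reagent for 10 min at ambient before reading.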
KinaseGlo FLuc = Counterscreen for Luciferase (Kinase-Glo TM) Inhibition; AID 1379, 2008; Potency, µM (highest dose often 38.3 µM), for the others: at the top dose activity change, negative = inhibition, actives largely listed as inhibitors; 200,000 compounds, 0.28% hits; Luciferin 4-monooxygenase (Photuris pensylvanica), Q27757; Kinase-Glo luciferase, ATP luminescence, 8 min; note: % is set by controls: 0 for no effect and ±100 for the full control effect; nearly all actives have a fitted effect of over 60% in size
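Kinase-Glo luciferase light output from ATP and luciferin was measured with 10 uM ATP, within the enzyme's linear range. Buffer: 50 mM imidazole pH 7.2, 50 mM KCl, 7 mM MgCl2, 0.01% Tween 20, 0.05% BSA; luminescence read after 8 min at ambient temperature.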
ELG1 genotox = qHTS screen for small molecules that induce genotoxicity in human embryonic kidney (HEK293T) cells expressing luciferase-tagged ELG1 | 330,000 compounds, 1.3% hits | AID 504466, 2011 | HEK293T ELG1-luciferase reporter, luminescence, 16 h | Potency, µM (doses to about 46 µM), for inactives: at the top dose activity change, positive = activation, hits mostly activators; note: % of control where 0% means no effect; nearly all actives have a fitted effect of over 60% in size
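Cells (2,000/well) expressing the ELG1-luciferase fusion are dosed by pin tool and kept 16 hr at 37 °C, 5% CO2. Signal comes from ONE-Glo luciferase reagent after 30 min at room temperature.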
FLuc counter = qHTS profiling assay for firefly luciferase inhibitor/activator using purifed enzyme and Km concentrations of substrates (counterscreen for miR-21 project). Luciferin 4-monooxygenase (Photinus pyralis), P08659. purified FLuc, Km substrates, luminescence inhibition. Potency, µM (highest dose often 57.5 µM), inactives show at the top dose activity change, negative = inhibition, hits mostly inhibitors. 360,000 compounds, 6.9% hits;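 note: plate controls were vehicle for no effect and reference inhibitor for full effect; nearly all actives have a fitted effect of over 55% in size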
Target sequence (P08659 whole entry, looked up): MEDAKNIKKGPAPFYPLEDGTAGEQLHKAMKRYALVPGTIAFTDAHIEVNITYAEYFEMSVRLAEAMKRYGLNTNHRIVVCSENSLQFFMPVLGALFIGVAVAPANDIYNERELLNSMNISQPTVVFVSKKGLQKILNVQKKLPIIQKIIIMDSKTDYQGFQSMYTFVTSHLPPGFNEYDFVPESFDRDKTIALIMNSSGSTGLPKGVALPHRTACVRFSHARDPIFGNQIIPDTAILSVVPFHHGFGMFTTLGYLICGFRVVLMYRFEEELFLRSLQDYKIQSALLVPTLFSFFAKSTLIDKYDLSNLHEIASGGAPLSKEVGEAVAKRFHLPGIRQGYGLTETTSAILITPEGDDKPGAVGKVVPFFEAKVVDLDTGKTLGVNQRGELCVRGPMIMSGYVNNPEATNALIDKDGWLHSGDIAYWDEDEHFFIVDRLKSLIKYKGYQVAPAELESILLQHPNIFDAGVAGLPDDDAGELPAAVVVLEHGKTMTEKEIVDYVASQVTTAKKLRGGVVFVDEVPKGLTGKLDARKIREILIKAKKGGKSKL
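Purified P. pyralis luciferase, 10 nM final, with Km-level 10 uM D-luciferin and 10 uM ATP in 50 mM Tris acetate pH 7.5, 10 mM Mg acetate, 0.01% Tween-20, 0.05% BSA; 6-point qHTS titration about 60 µM downward; luminescence read.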
SMN2 splice enh = qHTS Assay for Enhancers of SMN2 Splice Variant Expression | HEK293 SMN2-luciferase splicing reporter, luminescence, 30-36 h | Potency, µM (titrated, usually from 46.1 µM), inactives show at the highest dose activity change, positive = activation, most hits filed as activators | 210,000 compounds, 2.8% hits; note: % of control where 0% means no effect; nearly all actives have a fitted effect of over 55% in size
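HEK293 cells carry an SMN2 […]–luciferase reporter in which exon 7 inclusion puts luciferase in frame. Cells were plated 10-12 h before compound addition, then incubated 30-36 h at 37C. ONE-Glo luminescence was read; sodium butyrate at 4.5 mM final served as control.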
Numbers without * were called inactive; ? = inconclusive; . = no result given; [ ] = another dose, or the depositor's remark. The list is not random: actives were taken first. Their share in the collection is about 7.5%. Calls come from the whole dose curve; as a rule, active = well fitted curve in the direction sought with a large enough effect; inconclusive = small, poorly fitted or top-dose-only effect, or another doubt; inactive = no such curve, though single readings can be large; an effect the other way counts as inactive or inconclusive. Potency is the fitted concentration of half-maximal effect.

SMILES	NPC1 promoter act	Rab9 prom act	KinaseGlo FLuc	ELG1 genotox	FLuc counter	SMN2 splice enh
COc1cc(/C=C(/NC(=O)c2ccccc2Cl)C(=O)O)cc(OC)c1OC	7%	0%	2%	0%	-2%	-13%
COc1ccc(NC(=O)c2ccc(Oc3ncccn3)cc2)cc1	16%	?	-2%	?	17µM*	12%
O=C(c1ccc2c(c1)OCO2)n1nnc2ccccc21	-3%	1%	-18%	-1%	6.7µM*	-8%
Cc1cc(N)c2cc(NC(=O)/C=C/c3ccccc3Cl)ccc2n1	-8%	-20%	.	5%	13µM*	.
COc1ccc(CNC(=O)Cn2c(SCC(=O)Nc3ccc(OC)cc3)nc3ccccc32)cc1	.	.	.	.	-2%	.
CCOC(=O)CSc1nc(N)c(C#N)c(-c2ccc(OC)cc2)c1C#N	0%	3%	.	7%	-1%	.
CCOC(=O)CC1(NC(=O)c2cc(COc3cccc(OC)c3)on2)CCCCC1	-3%	-1%	.	0%[9.26 µM]	-3%	.
CC(C)(C)c1ccc(OCCN2CCCC2)cc1	-3%	11%	-1%	-2%	3%[2.3 µM]	14%
CCOC(=O)c1ccc(NC(=O)CN2C(=O)CSC(C)C2=O)cc1 (stereo not drawn)	-4%	-4%	2%	1%	17µM*	-18%
CC(C)(CC(=O)O)CC(=O)Nc1cc(C(F)(F)F)cc(C(F)(F)F)c1	2%	2%	.	0%	-1%	.
N#Cc1cccc(NC(=O)Nc2cccs2)c1	19%	15%	-5%	-1%	15µM*	-18%
O=C(c1ccc([N+](=O)[O-])c(CS(=O)(=O)c2ccc(Cl)cc2)c1)N1CCCC1	-1%	-7%	3%	-1%	-2%	-1%
Cc1cccc(C(=O)Nc2ccc(NC(=O)c3ccccc3)cc2)c1	-1%	-1%	.	-6%	24µM*	.
O=C1/C(=C\c2ccc(-c3ccccc3Cl)o2)SC(=S)N1CC1CCCO1 (stereo not drawn)	10%	14%	0%	-3%	-20%	-7%
Cc1nn(C)c(C(=O)Nc2cccc(CN3CCOCC3)c2)c1Br	5%	-5%	2%	-4%	3%	-16%
COc1ccc(NC(=O)n2ncc3cc(Cl)ccc32)cc1OC	?	3.5µM*	.	?	?	.
Cc1ccc(Cl)c(OCC(=O)OCC(=O)NC2CCCc3ccccc32)c1 (stereo not drawn)	0%	4%	-1%	-1%	2%	1%
CCOC(=O)c1ccc(-c2ccc(/C=N/NC(=O)CN(c3ccccc3Br)S(C)(=O)=O)o2)cc1	?	?	1%	-16%	-17%	11µM*
Cc1cccc(Cn2cc(SCC(=O)Nc3nccs3)c3ccccc32)c1	?	?	2%	4.1µM*	-13%	9%
O=C1CCc2cc(NS(=O)(=O)c3cc(F)ccc3F)cc3c2N1CC3	-1%	-3%	.	20%	6%	.
O=C(Cc1ccc(Cl)cc1)Nc1nc2ccccc2[nH]1	2%	3%	-6%	16%	-2%	22%
O=c1nc(Nc2ccccc2)oc2ccccc12	2.8µM*	?	.	?	17µM*	.
c1cc(CSc2nnc(-c3ccc4c(c3)OCO4)o2)ccn1	2.5µM*	2.5µM*	0%	12%	?	6%
CC(=O)C(Cc1ccccc1)NC(=O)COc1ccc2c(c1)OCO2 (stereo not drawn)	.	.	.	0%	.	.
Cn1c2ccccc2c(=O)c2cc(C#CC3=CCCCC3)ccc21	?	?	.	?	6.7µM*	.
SMILES	NPC1 promoter act	Rab9 prom act	KinaseGlo FLuc	ELG1 genotox	FLuc counter	SMN2 splice enh
O=C(CCc1ccccc1)NC(=S)Nc1ccccc1Br	0%	9%	-1%	0%	-1%	-5%
CC1=NN(C(N)=S)C(=O)C1N=Nc1ccc(C)c(Br)c1 (stereo not drawn)	1.8µM*	1.3µM*	.	5.2µM*	1.7µM*	.
CCOc1ccc(OCC)c(-c2c(=O)n(OCc3ccc(C(C)(C)C)cc3)c3ccccc3[n+]2[O-])c1	-5%	-1%	-2%	-6%	8.5µM*	-6%
CCN(C(=O)Cn1ccc(C(F)(F)F)n1)c1c(N)n(Cc2ccccc2)c(=O)[nH]c1=O	0%	-2%	.	2%	0%	.
N/C(=N\N=C\c1ccc([N+](=O)[O-])cc1)c1nonc1N	1.6µM*	1.4µM*	.	5.2µM*	?	.
COc1ccc(/C=C2\N=C3CCCCCN3C2=O)cc1OC	14%	2%	-2%	4%	?	26%
Nc1c(Br)cc2oc(-c3ccccc3)nc2c1Br	2%	?	-1%	?	2.1µM*	13µM*
O=C(CNC(=O)c1cccs1)c1ccc(Cl)cc1	1.1µM*	0.5µM*	.	?	6µM*	.
C/C(=N\NC(=O)c1nc2ccccn2c1C)c1ccco1	?	2.5µM*	-7%	?	?	263%
COc1ccc2ccccc2c1CN(C)Cc1ccccc1	-2%	-1%	.	-9%	-2%	.
Cc1cc(NC(=O)Nc2cccc([N+](=O)[O-])c2)no1	11%	10%	-2%	-4%	-9%	-1%
CC(C)(C)c1ccc(-c2nc(C#N)c(NCCCn3ccnc3)o2)cc1	-4%	-1%	.	-2%	21µM*	.
COc1ccc(OC)c(NC(=O)CSc2nccn2Cc2ccco2)c1	4%	2%	.	5%	15µM*	.
CC(C)c1ccc(NC(=S)NNC(=O)c2cccnc2)cc1	-3%	15%	2%	9%	11µM*	-16%
CCOc1ccc(/C=N/Nc2nc(=O)[nH]nc2C)cc1OC	-3%	0%	.	7%	-11%	.
CCOc1ccc(NC(=O)c2cc3ccccc3cc2O)cc1	?	2.8µM*	.	?	0.76µM*	.
Cc1nc(C)c(CCNC(=O)c2cccc(Cl)c2)s1	2%	8%	5%	2%	-2%	0%
Cc1noc(NS(=O)(=O)c2ccc(N/C=C\C(=O)c3cccc4ccccc34)cc2)c1C	2%	11%	1%	10%	13µM*	-15%
Oc1ccc(C=Nc2cccc3ccccc23)c(O)c1	-2%	16%	.	-1%	-1%	.
O=C(COC(=O)C1CCC1)NCc1ccc(Cl)cc1Cl	0%	2%	.	12%	17µM*	.
CCC(=O)N1c2ccccc2CC1C(=O)NCCc1ccccc1OC (stereo not drawn)	.	.	.	.	-3%	.
O=C(Cn1nc(C(=O)O)c2ccccc2c1=O)Nc1cccc(S(=O)(=O)N2CCCC2)c1	6%	0%	.	1%	3%	.
O=C(Oc1coc(CSc2ncccn2)cc1=O)c1ccccc1[N+](=O)[O-]	-5%	3%	?	-16%	6.7µM*	5%
N/C(=N\OS(=O)(=O)c1ccc(Cl)cc1)c1cccnc1	0%	1%	0%	-3%	-5%	17%
COCCN(C(=O)CCc1ccc(OC)cc1)c1nnc(-c2ccncc2)s1	0%	-2%	0%	-1%	0%	.
